# Test results: PubChem BioAssay (Tox21)
# Records with an inconclusive call do not appear. Values without a mark were called inactive. Calls follow the shape of the dose curve; as a rule, active = well fitted cell-killing curve with a large enough effect in the repeat runs; inconclusive = weak or mixed curves; inactive = flat fitted curve, though single readings scatter.
# Test: qHTS assay to identify small molecule antagonists of the estrogen receptor beta (ER-beta) signaling pathway - cell viability counter screen (AID 1259382); also: nearly all actives have a fitted effect of over 55% in size
# Details: ER-beta-UAS-bla HEK293T viability, CellTiter-Glo luminescence, 16 h; series mostly up to 92.4 µM; activity change, negative = cytotoxicity: at the top concentration
# Excerpt: U.S. Tox21 Program National Center for Advancing Translational Sciences [NCATS] NIH Chemical Genomics Center [NCGC] U.S. Environmental Protection Agency [EPA] National Institutes of Environmental Health Sciences [NIEHS] National Toxicology Program [NTP] U.S. Food and Drug Administration [FDA] Tox21 Assay Overview: Estrogen receptor (ER), a nuclear hormone receptor, plays an important role in development, metabolic homeostasis and reproduction. Two subtypes of ER, ER-alpha and ER-beta, have similar expression patterns with some uniqueness in both types. Endocrine disrupting chemicals (EDCs) and their interactions with steroid hormone receptors like ER causes disruption of normal endocrine function. To identify the compounds that inhibit ER signaling, an ER-beta-UAS-bla GripTite cell line (Life Technologies, Madison, WI, USA) containing a beta-lactamase reporter gene under the control of an UAS response element was used to screen Tox21 10K compound library. The cytotoxicity of the Tox21 compound library against the ER-beta-bla cell line was tested in parallel by measuring the cell viability using CellTiter-Glo assay in the same wells.
# Tox21 Assay Protocol Summary: ER-beta-UAS-bla HEK293T cells were dispensed at 2,000 cells/4 uL of assay medium containing 2% charcoal stripped FBS per well into black wall/clear-bottom 1536-well plates using a Multidrop Combi (ThermoFisher Scientific, Waltham, MA) dispenser. After the assay plates were incubated at a 37C and 5% CO2 for 6 hr, 23 nL of compounds dissolved in DMSO, positive controls or DMSO only was transferred to the assay plate by a Pintool station (Kalypsys, San Diego, CA), followed by addition of 1 uL (1nM as final concentration) of 17-beta-estradiol (E2) in assay medium using a Flying Reagent Dispenser (FRD, Aurora Discovery, San Diego, CA). The plates were incubated at 37C and 5% CO2 for 16 hr. Then 1 uL of LiveBLAzer B/G FRET substrate was added using a Flying Reagent Dispenser, the plates were incubated at room temperature for 2 hours, and fluorescence intensity was measured by an Envision plate reader (PerkinElmer, Shelton, CT). For cell viability readout that measures cytotoxicity, 4 uL/well of CellTiter-Glo reagent was added into the assay plates using a FRD. After 30 min incubation at room temperature, the luminescence intensity in the plates was measured using a ViewLux (PerkinElmer) plate reader.
# % is scaled to controls: 0 for no effect and ±100 for the full control effect.
row,SMILES,"activity change, negative = cytotoxicity"
1,Nc1nc(-c2ccccc2)c(Br)c(=O)[nH]1,2.37% [at 42.5 µM]
2,O/N=C/C=N/O,1.14%
3,Cc1cc(-c2ccccc2)nnc1NCCN1CCOCC1,-2.17% [at 42.5 µM]
4,OC1OCCOC1O (stereo not given),13.1%
5,C#CCN[C@@H]1CCc2ccccc21,-1.87% [at 42.5 µM]
6,COC(=O)/C=C\C(=O)O,8.07%
7,C=C(C)[C@@H]1CC=C(C)C(=O)C1,1.06%
8,CCCCCCC1(C)CCC(=O)O1 (stereo not given),5.13%
9,CCOc1cccc(N)c1,-0.0905%
10,CC1(C)Oc2ccc(C#N)cc2[C@@H](N2CCCC2=O)[C@@H]1O,7.31% [at 42.5 µM]
11,O=S(=O)(O)c1ccc2c(N=Nc3ccc(S(=O)(=O)O)c4ccccc34)c(O)c(S(=O)(=O)O)cc2c1,-3.29% [at 8.39 µM]
12,N#CCC(=O)NN,5.02% [at 42.5 µM]
13,O=C(Cl)c1ccccc1[N+](=O)[O-],-2.73%
14,CC(C)C[C@@H]1[C@H](c2ccccc2)OC(=O)N1CCCN1CCCCCC1,2.49% [at 42.5 µM]
15,CC(C)(C)NC[C@H](O)COc1cccc2c1CCCC2=O,-1.26% [at 42.5 µM]
16,CC1=NN(c2ccc(S(=O)(=O)O)cc2)C(=O)C1,6.59%
17,[O-][n+]1cccc(/C(Cl)=N/OC[C@@H](O)CN2CCCCC2)c1,1.42% [at 42.5 µM]
18,N#Cc1ccccc1O,9.08%
19,CCCCCCCCCOC(=O)CCCCC(=O)OCCCCCCC,0.295%
20,CC1=C(O)C(=O)C(C)O1 (stereo not given),1.43%

row,SMILES,"activity change, negative = cytotoxicity"
1,CCC[C@@H]1C[C@@H](C(=O)N[C@@H]([C@H]2O[C@H](SC)[C@H](O)[C@@H](O)[C@H]2O)[C@@H](C)O)N(C)C1,4.1% [at 42.5 µM]
2,C=C(C)[C@@H]1CC=C(C)CC1,7.41%
3,CC(C)CCOC(=O)c1ccccc1,-2.91%
4,O=C(NCN1CCOCC1)c1cnccn1,0.552% [at 42.5 µM]
5,CCCCCC/C=C/C(=O)OC,-2.89%
6,CC(=O)O[C@H]1C[C@@H]2CC[C@@]1(C)C2(C)C,-0.387%
7,Cc1c(N)cccc1Cl,-4.36%
8,CCn1cc(C(=O)O)c(=O)c2cnc(N3CCCC3)nc21,13.9% [at 8.39 µM]
9,CCCCOC(=O)C(C)O (stereo not given),0.998%
10,CCCCCCCCCCCCCCCCCCOCCO,4.32% [at 19 µM]
11,O=C(O)CCCCCC(=O)O,7.13%
12,CC(C)NC(=O)c1ccc(C=O)cc1,0.88% [at 42.5 µM]
13,C=CC(=O)CCCCC,11.7%
14,CC(C)=CCC[C@@](C)(O)[C@H]1CC=C(C)CC1,-15.2% [at 42.5 µM]
15,COC(=O)CCCCC(CCSS/C(CCO)=C(\C)N(C=O)Cc1cnc(C)nc1N)SC(C)=O (stereo not given),0.0401% [at 42.5 µM]
16,Cn1c(=O)c2c(ncn2CCO)n(C)c1=O,-0.944% [at 42.5 µM]
17,CCCc1ccc(O)cc1,-4.57%
18,CC1=C(C(=O)O)N2C(=O)[C@@H](NC(=O)[C@H](N)C3=CCC=CC3)[C@H]2SC1,2.69% [at 42.5 µM]
19,OC[C@H]1O[C@@H](O[C@@H]2[C@@H](CO)O[C@](O)(CO)[C@H]2O)[C@H](O)[C@@H](O)[C@H]1O,5.9% [at 42.5 µM]
20,Cc1ccc(C(=O)O)cc1[N+](=O)[O-],1.81%
